Only some compounds are listed: those with a hit (about 12% of all), similar ones and a draw of the others.
G9a block: blocks human histone lysine methyltransferase G9a | Q96KQ7 | G9a H3K9 monomethylation, AlphaScreen, 2 h | Potency, µM (titrated, usually from 102 µM), most hits filed as inhibitors | 350,000 compounds, 8.8% hits | AID 504332; further: nearly all actives have a fitted effect of over 75% in size
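Enzyme 20 nM + cpd, 15 min RT; add b-H3K9 pep 500 nM / SAM 20 uM; 2 h RT; anti-H3K9me1 Ab 0.5 ug/mL + SA donor / anti-rabbit acceptor beads 20 ug/mL each, 10 min; AlphaScreen read.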
JMJD2A Tudor inh: inhibitors of human JMJD2A Tudor domain; AlphaScreen JMJD2A-Tudor / H3K4me3 peptide binding; 390,000 compounds, 4.4% hits; AID 504339; Potency, µM (series often up to 114 µM), actives largely listed as inhibitors; further: nearly all actives have a fitted effect of over 50% in size
Target sequence (O75164 whole entry, looked up, the tested form may be a part): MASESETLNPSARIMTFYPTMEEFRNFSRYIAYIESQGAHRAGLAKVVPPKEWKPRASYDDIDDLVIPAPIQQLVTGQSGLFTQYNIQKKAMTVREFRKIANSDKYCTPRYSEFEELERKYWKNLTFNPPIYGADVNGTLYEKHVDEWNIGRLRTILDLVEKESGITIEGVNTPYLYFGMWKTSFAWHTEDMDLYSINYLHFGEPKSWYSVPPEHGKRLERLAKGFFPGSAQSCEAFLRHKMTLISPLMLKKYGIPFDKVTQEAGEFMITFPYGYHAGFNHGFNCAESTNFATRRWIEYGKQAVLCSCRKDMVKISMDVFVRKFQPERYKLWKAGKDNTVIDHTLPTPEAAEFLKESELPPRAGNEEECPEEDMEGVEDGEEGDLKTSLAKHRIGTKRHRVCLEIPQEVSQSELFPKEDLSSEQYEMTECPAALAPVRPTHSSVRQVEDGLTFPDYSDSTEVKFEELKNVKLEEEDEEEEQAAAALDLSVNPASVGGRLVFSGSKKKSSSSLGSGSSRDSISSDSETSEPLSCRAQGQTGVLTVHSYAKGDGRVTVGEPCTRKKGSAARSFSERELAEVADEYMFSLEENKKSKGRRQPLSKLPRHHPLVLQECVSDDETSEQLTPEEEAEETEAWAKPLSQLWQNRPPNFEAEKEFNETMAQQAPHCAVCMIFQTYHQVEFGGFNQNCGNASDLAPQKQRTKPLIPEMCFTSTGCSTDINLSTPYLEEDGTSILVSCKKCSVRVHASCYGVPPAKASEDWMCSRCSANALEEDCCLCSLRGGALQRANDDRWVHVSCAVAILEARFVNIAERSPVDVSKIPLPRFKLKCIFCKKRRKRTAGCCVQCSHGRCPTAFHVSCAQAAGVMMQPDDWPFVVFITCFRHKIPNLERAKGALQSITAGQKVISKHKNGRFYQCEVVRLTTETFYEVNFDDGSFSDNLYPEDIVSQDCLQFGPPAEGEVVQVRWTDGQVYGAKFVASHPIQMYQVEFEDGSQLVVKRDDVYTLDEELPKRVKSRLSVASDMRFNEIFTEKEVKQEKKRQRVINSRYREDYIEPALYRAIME
Sfp inh: inhibitors of Bacillus subtilis Sfp phosphopantetheinyl transferase; Biochemical Sfp PPTase activity, qHTS; Potency, µM, actives largely listed as inhibitors; 310,000 compounds, 3.5% hits;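 further: the enzyme is Sfp with the accession as filed and its product quenches rhodamine fluorescence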
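Buffer: 50 mM Hepes-Na pH 7.6, 10 mM MgCl2, 0.01% Nonidet P-40, 0.01% BSA. Enzyme 15 nM, pre-exposed to compound 15 min; substrates then added and fluorescence change tracked over 30 min.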
BAZ2B block: inhibitors of human BAZ2B bromodomain; Q9UIF8; AlphaScreen BAZ2B-H3K14Ac peptide displacement; Potency, µM (highest dose often 114 µM), hits mostly inhibitors; 360,000 compounds, 4.4% hits; further: nearly all actives have a fitted effect of over 60% in size
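Multi-concentration screen (max 110 uM) measuring displacement of acetylated histone H3 peptide from BAZ2B by AlphaScreen, using 50 nM protein, 50 nM peptide and 10 ug/mL streptavidin donor plus Ni-chelate acceptor beads.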
HP1b chromo inh: blocks HP1-beta chromodomain binding to methylated histone tails; P83916; Potency, µM (highest dose often 114 µM), hits mostly inhibitors; 390,000 compounds, 0.56% hits; AlphaScreen HP1-beta / biotin-H3K9me3 peptide binding; further: nearly all actives have a fitted effect of over 70% in size
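Compound inhibition of the preformed complex between 50 nM HP1-beta and 50 nM biotinylated H3K9me3 peptide was read by AlphaScreen. Buffer was PBS pH 7.4 with 0.01% Tween-20. Incubations ran 30 min at room temperature, with 10 ug/mL donor/acceptor beads.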
Of the large screens only hits and unclear results are named; the others gave an inactive call. The call rests on the fitted dose curve; in most records, active means well fitted curve in the direction sought with a large enough effect; inconclusive means small, poorly fitted or top-dose-only effect, or another doubt; inactive means no such curve, though single readings can be large; an effect the other way counts as inactive or inconclusive.

Cc1cc2cc(CNC(=O)CCC(=O)O)ccc2n1C	G9a block 18µM, BAZ2B block inconclusive
Cc1c(Cl)c(-c2n[nH]c(=S)n2Cc2ccco2)nn1C	G9a block 7.94µM, JMJD2A Tudor inh 8.91µM
N#Cc1nc(-c2ccc(COc3ccc(Cl)cc3)o2)oc1N1CCC(C(N)=O)CC1	G9a block 8.9µM, BAZ2B block inconclusive (no result: Sfp inh)
CC(C)C(=O)Nc1ccccc1-c1nc2ccccc2[nH]c1=O	G9a block inconclusive
CCc1ccc(-n2c(=O)c3ccccc3n(CC(=O)NCCc3ccc(OC)c(OC)c3)c2=O)cc1	none (no result: Sfp inh)
CCN1CCN(c2cc(=O)n(-c3cc(Cl)ccc3C)c(=O)[nH]2)CC1	G9a block 50µM
Cc1c(NC(=O)CC(=O)Nc2c(C)n(C)n(-c3ccccc3)c2=O)c(=O)n(-c2ccccc2)n1C	none
O=C(c1cccs1)c1no[n+]([O-])c1C(=O)c1cccs1	G9a block 10µM, JMJD2A Tudor inh inconclusive, Sfp inh 32µM, BAZ2B block inconclusive
C[C@@H]1CN([C@@H](C)CO)C(=O)c2cccc(NS(=O)(=O)c3cccs3)c2O[C@H]1CN(C)Cc1ccc(C(F)(F)F)cc1	none (no result: G9a block, Sfp inh, BAZ2B block)
Cc1ccc(S(=O)(=O)N2CCOCC2)cc1C(=O)OCC(=O)NCc1ccc2c(c1)OCO2	none (no result: Sfp inh)
Cc1ccc(-c2ccccc2)n1-c1cccc(C(=O)O)c1	G9a block 50µM, JMJD2A Tudor inh inconclusive
COc1cc(NS(C)(=O)=O)ccc1Nc1c2ccccc2nc2ccccc12	G9a block 11.9µM, JMJD2A Tudor inh inconclusive, BAZ2B block inconclusive
Cc1cc(N2C(=O)C(O)=C(C(=O)c3cc4ccccc4o3)C2c2cccc(Cl)c2)no1 (centres undefined)	G9a block 40µM, JMJD2A Tudor inh inconclusive
Cc1nc(CN(C)C(=O)c2cc(COc3ccc4ncccc4c3)on2)cs1	G9a block inconclusive
CC1CCCC/C1=N\Nc1ccc(S(N)(=O)=O)cc1[N+](=O)[O-] (centres undefined)	JMJD2A Tudor inh inconclusive, BAZ2B block inconclusive, HP1b chromo inh inconclusive
COc1cc(N)c(Cl)cc1C(=O)CCC1CCN(CCNS(C)(=O)=O)CC1	none (no result: JMJD2A Tudor inh, BAZ2B block, HP1b chromo inh)
CCOC(=O)Cn1nc(C)cc1NC(=O)c1ccncc1	none
O=C(NCc1ccccc1)c1cccc(NS(=O)(=O)c2cccc3cccnc23)c1	none
Cc1onc(-c2ccccc2)c1CNS(=O)(=O)c1ccc(F)cc1F	none
COc1ccc(-c2nnc(SCCC(=O)O)n2-c2ccccc2)cc1OC	none
c1ccc2c(c1)nc(NC1CCCCC1)c1nncn12	G9a block 45µM
O=c1cc(O)sc2ccccc12	none
CC(=O)N1CCCc2cc(S(=O)(=O)N3CCCC(C(=O)NCc4ccccc4)C3)ccc21 (centres undefined)	none
COCCn1c(SCC(=O)Nc2ccccc2OC)nc2ccccc21	none
CC1(C)CC(=O)C(C(c2ccncc2)C2C(=O)CC(C)(C)CC2=O)C(=O)C1	G9a block 50µM
COCC(=O)Nc1ccc(N2CCOCC2)c(S(=O)(=O)Nc2ccccc2OC)c1	HP1b chromo inh inconclusive (no result: G9a block, Sfp inh, BAZ2B block)
CCOc1cc(/C=C\c2nc(O)c([N+](=O)[O-])c(=O)[nH]2)ccc1OC(C)C	G9a block inconclusive
Nc1ccc(Nc2nc(-c3ccncc3)cs2)cc1	G9a block 39.8µM, JMJD2A Tudor inh 56.2µM, BAZ2B block inconclusive
N#CCC(=O)Nc1ccc(C(=O)OCC(=O)c2ccc3c(c2)OCCO3)cc1	JMJD2A Tudor inh 18µM
Cc1cccc(OCC(=O)NN2C(=O)C3C4C=CC(O4)C3C2=O)c1 (centres undefined)	G9a block 8.91µM, Sfp inh 39.8µM
CCC(CO)NCC(O)COCc1ccc2c(c1)OCO2 (centres undefined)	G9a block inconclusive, JMJD2A Tudor inh 50µM, BAZ2B block 79µM
Cc1c(C#N)c(NC(=O)CCl)n(Cc2cccs2)c1C	G9a block 50.1µM
COCC(C)n1c(C)cc(C(=O)CSc2ncccn2)c1C (centres undefined)	G9a block 35µM, BAZ2B block inconclusive
Cc1cccc(Nc2n[nH]c(=S)s2)c1C	G9a block inconclusive, JMJD2A Tudor inh 5.6µM, Sfp inh 20µM, BAZ2B block 45µM, HP1b chromo inh inconclusive
Cc1ccc(/C=C/c2nc3sc(C(=O)O)c(C)c3c(=O)[nH]2)cc1[N+](=O)[O-]	G9a block 7.1µM, JMJD2A Tudor inh inconclusive, Sfp inh 79µM, BAZ2B block 89µM
Nc1nnc(-c2cccc(F)c2)s1	none
CCn1c(C(=O)N2CCc3ccccc3C2)cc2sccc21	G9a block 50µM
O=C(Nc1nnc(-c2cccnc2)o1)c1cccc(Cl)c1	G9a block inconclusive, BAZ2B block inconclusive
CC(C)OC(=O)CC12CN3CC(CC(=O)OC(C)C)(CN(C1)C(=O)c1ccccc1C3=O)C2=O	none (no result: BAZ2B block)
Cc1ccccc1NC(=O)C1CC(=O)n2ncnc2N1 (centres undefined)	G9a block 45µM
CC(C)(C)C1CCC(=NNc2ccc(S(N)(=O)=O)cc2[N+](=O)[O-])CC1 (centres undefined)	G9a block 25µM, JMJD2A Tudor inh inconclusive, BAZ2B block inconclusive
Cc1ccc(NC(=O)CN2C(=O)C(C)(C)c3ccccc32)cc1	none (no result: Sfp inh)
Cc1ccc(-n2c(-c3ccncc3)n[nH]c2=S)cc1C	G9a block 5.01µM, JMJD2A Tudor inh 5.01µM, Sfp inh 44.7µM
CCN1CCC(N(Cc2ccc3c(c2)OCO3)C(=O)Nc2ccc(Br)c(C)c2)CC1	G9a block inconclusive, JMJD2A Tudor inh inconclusive, BAZ2B block inconclusive (no result: Sfp inh)
Cc1ccccc1NC(=O)c1cccc2nccnc12	none
CC(=O)NC(CC(=O)NC1CCCCC1)c1ccccc1 (centres undefined)	G9a block 10µM
COCCN1CCn2c(nc3cc(NC(=O)Cn4nc(C)c5ccccc5c4=O)ccc32)C1	G9a block inconclusive
COc1cccc(NC(=O)CSC2=Nc3ccccc3C3=NC(CC(=O)NCc4cccs4)C(=O)N23)c1 (centres undefined)	none (no result: Sfp inh)
O=C(NCc1ccncc1)c1ccc(Oc2ccccc2)cc1	JMJD2A Tudor inh 13µM
CCn1c(O)c(N=NC(=O)CNC(=O)c2ccco2)c2ccccc21	none
CN(C)c1cc(-c2ccc(Cl)cc2Cl)oc(=O)c1Cl	Sfp inh inconclusive, BAZ2B block 89.1µM (no result: G9a block)
COC(=O)c1cc(-c2cccs2)[nH]n1	none
Cc1cccc(-n2[nH]c3c4c(ccc3c2=O)C(=O)c2ccccc2C4=O)c1	G9a block 14µM, BAZ2B block inconclusive
